SMILES strings stand for the structures. Results filed as inconclusive are left out. Activity calls are given as the source filed them. The call rests on the fitted dose curve; in most records, active means well fitted inhibition curve with a large enough effect; inconclusive means small, poorly fitted or top-dose-only effect; inactive means flat fitted curve, though single readings scatter.

What all share (experiment): qHTS profiling for inhibitors of Plasmodium falciparum proliferation (AID 504749); further: nearly all actives have a fitted effect of over 60% in size
Details in all cases: P. falciparum in erythrocytes, SYBR Green DNA, 72 h; series mostly up to 28.7 µM

The subject of one assay is 7G8. In outline: (§1)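 P. falciparum-infected erythrocytes (0.3% parasitemia, 2.5% hematocrit) incubated with compound 72 h at 37 C, 5% CO2. Parasite DNA detected by SYBR Green after lysis, overnight at room temperature; normalised to 0.29 uM artemisinin and DMSO.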
For a further assay, the system named is AS120. An outline of the steps: as §1
Another assay relates to ATS189. In outline:
as §1

Another assay has as its system CP185. In outline:
as §1

In the next assay the test system is CP194. In outline: as §1
A further assay concerns CP203. In outline: as §1
The test system of the next assay is CP217. In outline: as §1
The next assay deals with CP238. An outline of the steps:
as §1

The test system of the next assay is CP247. An outline of the steps:
as §1

A further assay relates to CP250. In outline:
as §1

In the next assay the test system is CP252. An outline of the steps: as §1
The subject of the next assay is CP256. In outline:
as §1

The subject of another assay is CP260. In outline:
as §1

The test system of another assay is CP265. An outline of the steps:
as §1

The subject of another assay is CP305. In outline: as §1
The test system of the next assay is CP325. In outline: as §1
For the next assay, the system named is CP329. An outline of the steps:
as §1

Another assay deals with N140. In outline:
as §1

For the next assay, the system named is P94_40. An outline of the steps: as §1
A further assay deals with SC27B. In outline:
as §1
Potency means the concentration at half of the fitted maximal effect.

Take `CN1C2CCC1C(C(=O)O)C(OC(=O)c1ccccc1)C2` (stereo not given): the Potency entry in the assay with 7G8, in the assay with AS120, in the assay on ATS189, in the assay on CP185, in the assay on CP194 and in the assay on CP203 was “inactive” throughout. For the same compound, the Potency entry with CP217, with CP238, in the assay on CP247, in the assay with CP250, in the assay on CP252 and in the assay on CP256 was “inactive” each time. In addition, the Potency entry with CP260, with CP265, in the assay with CP305, in the assay on CP325, in the assay on CP329 and in the assay with N140 was “inactive” throughout. In addition, the Potency entry in the assay with P94_40 and with SC27B was “inactive” throughout.
With `CCOC(=O)/C=C(C)/C=C/CC(C)CCCC(C)C` (stereo not given), the Potency entry in the assay with 7G8, in the assay with AS120, with ATS189, in the assay on CP185, in the assay on CP194 and with CP203 was “inactive” in each case. Besides, the Potency result with CP217, in the assay on CP238, in the assay with CP247, in the assay on CP250, with CP252 and with CP256 was “inactive” throughout. Moreover, the Potency entry with CP260, in the assay with CP265, in the assay with CP305, with CP325, with CP329 and in the assay on N140 was “inactive” throughout. Further, the Potency result in the assay on P94_40 and in the assay on SC27B was “inactive” each time.
With `Cc1cc(C)cc(C(=O)OC2CC3CCC(C2)N3C)c1` (stereo not given), in the assay with 7G8, the Potency was 8.91 µM (active). The Potency result in the assay on AS120, in the assay on ATS189, with CP185, in the assay on CP194, in the assay with CP203 and in the assay with CP217 was “inactive” throughout. Moreover, the Potency entry in the assay on CP238, in the assay with CP247, in the assay with CP250, in the assay with CP252, in the assay on CP256 and in the assay with CP260 was “inactive” in each case. Further, the Potency entry with CP265, in the assay on CP305, in the assay with CP325, with CP329, with N140 and with P94_40 was “inactive” each time. Besides, the Potency result in the assay on SC27B is “inactive”.
For `C=C1Nc2ccccc2C(=O)N1c1ccccc1C`, the Potency result in the assay with 7G8, in the assay with AS120, with ATS189, in the assay with CP185, in the assay on CP194 and in the assay on CP203 was “inactive” in each case. The Potency entry in the assay on CP217, in the assay on CP238, in the assay with CP247, in the assay with CP250, in the assay on CP252 and in the assay on CP256 was “inactive” throughout. For the same compound, the Potency result in the assay on CP260, in the assay with CP265, in the assay with CP305, with CP325, with CP329 and in the assay on N140 was “inactive” throughout. Also, the Potency entry in the assay on P94_40 and in the assay with SC27B was “inactive” in each case.
Take `C=CC[N+]1(C)CCC23c4c5ccc(O)c4O[C@H]2C(=O)CC[C@@]3(O)C1C5` (stereo not given in full): the Potency entry in the assay with 7G8, with AS120, in the assay with ATS189, with CP185, in the assay on CP194 and with CP203 was “inactive” each time. In addition, the Potency entry in the assay with CP217, in the assay on CP238, in the assay with CP247, in the assay with CP250, with CP252 and in the assay on CP256 was “inactive” in each case. The Potency entry with CP260, with CP265, in the assay on CP305, with CP325, with CP329 and with N140 was “inactive” each time. Further, the Potency entry in the assay with P94_40 and in the assay with SC27B was “inactive” in each case.
As to `CCCN1CCCC2Cc3nc(N)ncc3CC21` (stereo not given), the Potency result in the assay with 7G8, with AS120, with ATS189, in the assay on CP185, with CP194 and with CP203 was “inactive” each time. Also, the Potency entry with CP217, in the assay with CP238, in the assay on CP247, in the assay with CP250, with CP252 and with CP256 was “inactive” each time. Moreover, the Potency entry with CP260, in the assay with CP265, in the assay on CP305, with CP325, with CP329 and in the assay with N140 was “inactive” in each case. Besides, the Potency entry with P94_40 and in the assay on SC27B was “inactive” throughout.
In the case of `C[C@H](N)Cc1ccccc1`, the Potency entry with 7G8, in the assay on AS120, with ATS189, in the assay with CP185, in the assay with CP194 and in the assay with CP203 was “inactive” in each case. Moreover, the Potency entry in the assay with CP217, in the assay on CP238, in the assay on CP247, in the assay on CP250, in the assay on CP252 and in the assay on CP256 was “inactive” throughout. Further, the Potency entry with CP260, in the assay on CP265, in the assay with CP305, with CP325, in the assay with CP329 and in the assay with N140 was “inactive” throughout. For the same compound, the Potency entry in the assay with P94_40 and with SC27B was “inactive” in each case.
Regarding `Nc1nc(O)c(-c2ccccc2)o1`, the Potency entry in the assay on 7G8, with AS120, with ATS189, with CP185, with CP194 and in the assay on CP203 was “inactive” in each case. Moreover, the Potency entry in the assay on CP217, in the assay on CP238, with CP247, in the assay on CP250, in the assay with CP252 and with CP256 was “inactive” throughout. Also, the Potency entry in the assay on CP260, in the assay on CP265, in the assay with CP305, in the assay with CP325, in the assay with CP329 and in the assay on N140 was “inactive” each time. In addition, the Potency result in the assay with P94_40 and with SC27B was “inactive” in each case.
Take `OC[C@@H](O)[C@H]1O[C@@H]2OC(C(Cl)(Cl)Cl)O[C@H]2[C@H]1O` (stereo not given in full): the Potency entry in the assay with 7G8, in the assay on AS120, in the assay on ATS189, in the assay on CP185, with CP194 and in the assay with CP203 was “inactive” throughout. The Potency result in the assay on CP217, with CP238, in the assay on CP247, in the assay on CP250, with CP252 and in the assay with CP256 was “inactive” each time. Besides, the Potency result with CP260, with CP265, with CP305, in the assay on CP325, in the assay on CP329 and in the assay on N140 was “inactive” in each case. For the same compound, the Potency entry in the assay on P94_40 and in the assay on SC27B was “inactive” each time.
As to `CC1OC(O[C@H]2C[C@@H](O)[C@]3(CO)[C@@H]4C(CC[C@]3(O)C2)[C@@]2(O)CC[C@H](C3=CC(=O)OC3)[C@@]2(C)C[C@H]4O)C(O)C(O)C1O` (stereo not given in full), the Potency entry in the assay on 7G8, with AS120, in the assay on ATS189, in the assay on CP185, with CP194 and with CP203 was “inactive” in each case. Also, the Potency entry with CP217, with CP238, in the assay on CP247, in the assay with CP250, in the assay on CP252 and in the assay on CP256 was “inactive” in each case. The Potency entry in the assay on CP260, in the assay on CP265, in the assay with CP305, in the assay on CP325, with CP329 and with N140 was “inactive” each time. Besides, the Potency entry with P94_40 and in the assay on SC27B was “inactive” each time.

The values above are taken from PubChem BioAssay (NCATS).
